According to PubChem BioAssay AID1619 (SRMLSC, 2009):
The campaign covered roughly 220,000 compounds. About 830 (0.38%) were called active.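 Rule for the calls: active = compound inhibiting the enzyme by more than half at any dose during confirmatory dose-response retesting; inconclusive = strong single-dose inhibitors picked by rank but not retested; inactive = the rest.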 These entries were drawn from the full list. Entries with a potency or affinity are not part of this list.

Biological target: Leucine aminopeptidase (Plasmodium falciparum (isolate 3D7)) (UniProt Q8IL11)
Test: P. falciparum M17LAP inhibitors, primary screen, biochemical, fluorogenic H-Leu-NHMec substrate, 1536-well (AID 1619);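 note: plate controls were full reaction with DMSO carrier for no effect and no enzyme background for full effect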
Settings: recombinant M17LAP, H-Leu-NHMec fluorogenic kinetic assay; at 30 µM; stronger effect = higher value

Sequence of Leucine aminopeptidase (Plasmodium falciparum (isolate 3D7)) (Q8IL11 whole entry, looked up): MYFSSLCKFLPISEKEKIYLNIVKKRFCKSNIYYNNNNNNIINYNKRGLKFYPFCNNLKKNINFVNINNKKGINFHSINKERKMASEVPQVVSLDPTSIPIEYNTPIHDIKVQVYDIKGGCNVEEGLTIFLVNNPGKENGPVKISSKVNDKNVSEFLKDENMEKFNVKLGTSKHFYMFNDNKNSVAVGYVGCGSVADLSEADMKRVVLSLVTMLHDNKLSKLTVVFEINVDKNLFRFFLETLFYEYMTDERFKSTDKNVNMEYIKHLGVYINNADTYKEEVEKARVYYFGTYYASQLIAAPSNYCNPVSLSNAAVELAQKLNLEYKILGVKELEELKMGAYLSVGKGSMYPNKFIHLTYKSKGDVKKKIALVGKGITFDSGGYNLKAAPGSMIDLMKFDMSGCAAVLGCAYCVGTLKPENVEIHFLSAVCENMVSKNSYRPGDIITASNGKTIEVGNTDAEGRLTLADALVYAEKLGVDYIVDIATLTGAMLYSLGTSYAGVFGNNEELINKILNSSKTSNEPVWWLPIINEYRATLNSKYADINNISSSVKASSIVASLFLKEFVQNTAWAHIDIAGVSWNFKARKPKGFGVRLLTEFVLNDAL

inhibition, inactive:
Cc1cccc(NC(=O)COc2ccc(/C=C\c3[nH]c(=O)[nH]c(=O)c3[N+](=O)[O-])cc2)c1 23.7%
NC(=O)CSc1nc(-c2ccccc2)c(-c2ccccc2)o1 -9.73%
CNC(=O)CSc1nc(-c2ccccc2)c(-c2ccccc2)o1 3.38%
CC(C)C(=O)Nc1ccc(NC(=O)c2ccccn2)cn1 7.94%
CNC(=O)c1sccc1S(=O)(=O)Cc1c(Cl)cccc1Cl 0.44%
CCOC(=O)c1c(NC(=O)C2CC2)sc(C)c1CC -1.68%
CCOC(=O)c1c(NC(=O)C2C3C=CC(CC3)C2C(=O)O)sc(C)c1C (stereo unspecified) 46.5%
COC(=O)c1cc(C)sc1NC(=O)C1C2C=CC(CC2)C1C(=O)O (stereo unspecified) 47%
CCOC(=O)c1sc(NC(=O)C2C3C=CC(C3)C2C(=O)O)nc1C (stereo unspecified) 3.83%
CCOCCCn1c(=O)c(NC(=O)c2ccc(OCC)cc2)c2n(c1=S)CCCCC2 10.1%
O=C(NCC1CCCO1)C1C2C=CC3(CN(Cc4cccs4)C(=O)C13)O2 (stereo unspecified) 15.4%
O=C(NC1CCCC1)C1C2C=CC3(CN(Cc4cccs4)C(=O)C13)O2 (stereo unspecified) -3.35%
Cc1ccc(S(=O)(=O)N(C)CCCC(=O)NC(C)(C)C)cc1 -1.26%
O=C1CN(S(=O)(=O)c2ccc(Cl)cc2)CC(=O)N1CCc1ccccc1 -1.31%
CCOc1ccc(C2=Nn3c(nnc3-c3ccccc3OC)SC2)cc1 8.39%
COc1ccc(C2=Nn3c(nnc3-c3ccccc3OC)SC2)cc1OC 26.3%
CC(=O)Nc1nc(CCN2C(=O)c3ccccc3C2=O)cs1 0.9%
Cc1cccc2cc(C(c3nnnn3CC3CCCO3)N3CCCc4ccccc43)c(=O)[nH]c12 (stereo unspecified) 10.5%
CC(C)c1ccc(O)c(NC(=O)c2cccnc2)c1 7.21%
CN1C2CCC1/C(=C\c1ccccc1)C(=O)/C2=C\c1ccccc1 5.66%
CN1C2CCC1/C(=C\c1ccccc1Cl)C(=O)/C2=C\c1ccccc1Cl 3.79%
O=c1[nH]cnc2scc(-c3cccs3)c12 -7.24%
COc1ccc(Cl)cc1S(=O)(=O)n1nnc2ccccc21 49%
COc1ccc(OC)c(S(=O)(=O)n2nnc3ccccc32)c1 56.9%
O=S(=O)(Nc1cccc(-c2ccc3nncn3n2)c1)c1ccc(Cl)s1 26.4%
CN(C)c1cccc(-c2nnc(SCCCC#N)o2)c1 -3.34%
CCOC(=O)Cc1csc(NC(=O)NC2(C(F)(F)F)Oc3ccc(Cl)cc3O2)n1 (stereo unspecified) 52.5%
CCOC(=O)Cc1csc(NC(=O)NC2(C(F)(F)F)Oc3ccccc3O2)n1 6.11%
C=CCn1c(COC)nnc1SCC(=O)c1ccc(F)cc1 -1.58%
Cc1ccc(C(=O)NN2C(=O)CSC2=S)cc1 33.1%
CC(C)(C)c1ccc(C(=O)NN2C(=O)CSC2=S)cc1 5.92%
COc1ccccc1CNC(=O)CN1C(=O)C(C)N(c2ccc(C)cc2)C1=O (stereo unspecified) -0.45%
O=S(=O)(Nc1nc2ccccc2nc1NCCO)c1cccc(Cl)c1 45%
Cc1c(Nc2nc3ccccc3nc2NS(=O)(=O)c2cccs2)c(=O)n(-c2ccccc2)n1C 35.4%
Cc1ccc(Nc2nc3ccccc3nc2Nc2c(C)n(C)n(-c3ccccc3)c2=O)cc1 -3.59%
O=S(=O)(Nc1nc2ccccc2nc1NCC1CCCO1)c1cccc(Cl)c1 (stereo unspecified) 12.2%
Cc1c(Nc2nc3ccccc3nc2N2CCN(c3ccccc3)CC2)c(=O)n(-c2ccccc2)n1C 9.74%
Cc1c(NS(=O)(=O)c2ccccc2)c(=O)n(-c2ccccc2)n1C -14.2%
Cc1ccc(N(Cc2cc3ccccc3[nH]c2=O)S(=O)(=O)c2ccccc2)cc1 9.01%
CCN(CC)C(=O)CSc1nnc(-c2ccc(S(=O)(=O)N3CCCC3)cc2)o1 -8.97%
CCOC(=O)C1=NNC2C(=O)N(Cc3ccccc3)C(=O)C12 (stereo unspecified) 5.31%
COC(=O)C1=C(C)N(c2ccc(OC)cc2)C(C)=C(C(=O)OC)C1c1ccc(OC)cc1 -14.2%
Cc1nc2ccccc2c2c1C(=O)NC2=O -0.48%
CCOC(=O)C1CCN(c2cc(=O)n(C3CCCCC3)c(=O)[nH]2)CC1 7.51%
CS(=O)(=O)N(CC(=O)Nc1ccc(S(=O)(=O)N2CCOCC2)cc1)c1ccccc1Cl 12.3%
COc1ccccc1Cn1[nH]nnc1=S 5.05%
COc1ccc([C@H]2[C@H](C(=O)OC(C)(C)C)N3N=Cc4ccccc4C3C23C(=O)c2ccccc2C3=O)c(OC)c1 (stereo partly specified) 34.9%
COc1ccc([C@H]2[C@H](C(=O)OC(C)(C)C)N3N=Cc4ccccc4C3C23C(=O)c2ccccc2C3=O)cc1OC (stereo partly specified) 21.8%
CC(C)CCn1nnnc1C(c1ccc(N(C)C)cc1)N1CCN(C(=O)c2ccco2)CC1 (stereo unspecified) 8.08%
O=C(NNC(=O)C1CC1c1ccccc1)Nc1cccc(Cl)c1 (stereo unspecified) -2.69%
O=C(O)c1ccc(NC(=O)C2CC=CCC2C(=O)O)cc1 (stereo unspecified) 2.25%
O=C(O)C1CC=CCC1C(=O)NNc1ccccc1 (stereo unspecified) 1.11%
O=C(O)C1CC=CCC1C(=O)Nc1cccnc1 (stereo unspecified) 20.5%
COC(=O)c1cc(C)sc1NC(=O)C1CC=CCC1C(=O)O (stereo unspecified) 36.3%
CC1=C(C)CC(C(=O)NNC(=O)c2cccc(Cl)c2)C(C(=O)O)C1 (stereo unspecified) 27.5%
COC(=O)c1cc(NC(=O)C2CC2)cc(C(=O)OC)c1 4.68%
O=C(CCSc1ccccc1)NC1CCCCCC1 2.59%
COc1ccc(C(=O)NCCCCCC(=O)N/N=C/c2ccco2)cc1OC -1.79%
C=CCn1c(-c2ccc(OC)c(OC)c2)n[nH]c1=S 13.8%
COc1ccc(S(=O)(=O)Nc2ccc3c(c2)OCO3)cc1 -4.98%
COc1ccccc1NC(=S)NCCSc1ccc(Cl)cc1 -3.97%
O=C(Nc1nccs1)c1ccc(S(=O)(=O)N2CCOCC2)cc1 7.17%
CCCC1=C(C(=O)OCC)C(c2ccncc2)n2ncnc2N1 (stereo unspecified) 5.84%
CC1=CC(C#N)(C#N)C(C#N)(C#N)C(c2ccccc2)N1 (stereo unspecified) -40.9%
O=C(Nc1nccs1)c1ccc(NC(=O)c2ccco2)cc1 9.18%
O=C(O)C1CCCCC1C(=O)Nc1nccs1 (stereo unspecified) 15.9%
O=C(Nc1cccc([N+](=O)[O-])c1)C1C2CC/C=C\CCC21 (stereo unspecified) 0.68%
O=C(O)C1CCCCC1C(=O)NCCc1cccc(Cl)c1 (stereo unspecified) 75%
O=C(O)C1CC=CCC1C(=O)Nc1cccc(C(=O)N2CCCCC2)c1 (stereo unspecified) 40.8%
O=C(O)C1CC=CCC1C(=O)NCCc1ccccc1 (stereo unspecified) 42%
O=C(O)C1CC=CCC1C(=O)Nc1cccc([N+](=O)[O-])c1 (stereo unspecified) 14.2%
O=C(O)C1C2C=CC(C2)C1C(=O)Nc1cccc(F)c1 (stereo unspecified) 23.1%
O=C(Nc1nc(-c2ccccc2)cs1)C1c2ccccc2Oc2ccccc21 1.51%
Cc1ccc(Cn2c(=O)cc(C(=O)O)c3ccccc32)cc1 -52.6%
CC(C)CC(=O)N1CCN(S(C)(=O)=O)CC1 9.33%
CCCc1cc(C(=O)N2CCN(S(=O)(=O)c3ccc(OC)c(OC)c3)CC2)cs1 -3.16%
COc1ccc(Cl)cc1C(=O)N(Cc1nc(-c2cccc(C)c2)no1)C(C)C -1.6%
CC(C)(C)c1ccc(C(=O)Nc2ccc(O)c3c(=O)cc(-c4cccc(Cl)c4)oc23)cc1 0.21%
Cc1nnc(-c2cnn(C)c2N)n1CCCN(C)C -1.24%
Cc1ccccc1N1CCN(C(=O)CN2C(=O)c3ccccc3C2=O)CC1 -9.93%
O=C(Nc1ccc2nsnc2c1)c1cccs1 6.9%
Cc1ccc(S(=O)(=O)Oc2ccccc2/C=N/Nc2ccc(C(=O)O)cc2)cc1 28%
CC(=O)CC(C)(C)Nc1nc2ccc([N+](=O)[O-])cc2o1 13.3%
COC(=O)c1ccc(C)c(NS(=O)(=O)c2ccc(C)c([N+](=O)[O-])c2)c1 1.7%
O=C1C2CCCN2C(c2ccc(F)cc2)N1c1nccs1 (stereo unspecified) 0.99%
Cc1cccc(Oc2ccc(NC(=O)C3CC=CCC3C(=O)O)cc2)c1 (stereo unspecified) 2.18%
Cc1cc(C)cc(Oc2ccc(NC(=O)C3CC=CCC3C(=O)O)cc2)c1 (stereo unspecified) 5.05%
Cc1cccc(-n2c(CNC(=O)c3ccc(S(=O)(=O)N(C)C)cc3)nnc2SCC(=O)Nc2ccc(F)cc2)c1 -5.07%
COc1cccc(CNc2nc3nc(C)cc(=O)n3[nH]2)c1 -3.52%
CC(C)(C)c1ccc(OC(=O)CN2C(=O)C3C4CCC(C4)C3C2=O)cc1 (stereo unspecified) -0.46%
Cc1ccc(SCC(=O)Nc2ccccc2C(=O)O)cc1 -12.3%
CC(=O)Nc1cccc(C(=O)Nc2ccccc2C(=O)O)c1 4.74%
Cc1c(C(=O)O)cnc2c([N+](=O)[O-])cnn12 12.2%
CCOC(=O)c1cnc2c([N+](=O)[O-])cnn2c1C 12.8%
Cc1cnc2c(C(=O)O)cnn2c1 13.5%
O=C(O)c1cc2ncc(-c3[nH]ncc3[N+](=O)[O-])cn2n1 15.3%
